TDP1 cell CPT = DT40-hTDP1 cell growth loss with CPT. chicken DT40 Tdp1-/-;hTDP1 cells + 20 nM CPT, ATP luminescence, 48 h. Potency, µM (doses to about 46.2 µM), usual class: inhibitors. hit rate 12% among 420,000; note: nearly all actives have a fitted effect of over 55% in size
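Chicken DT40 Tdp1-/- cells stably complemented with human TDP1 were seeded at 400 cells/well in medium containing 20 nM camptothecin, exposed to pin-transferred compounds, and grown at 37 °C for at least 48 hr. Viability was read as ATP luminescence.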
IL-1B inflam inh = inflammasome signaling inhibition, IL-1 beta readout | THP-1 LPS/ATP IL-1B secretion, AlphaLISA, 16 h; stronger effect = lower value | activity change, % at 57.5 µM | hit rate 4.7% among 360,000; in the data active = activity change below about -50%; inconclusive = mostly about -30% to -49%
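Secreted IL-1B measured by AlphaLISA bead assay after 16 h compound exposure of THP-1 cells; compounds (final up to 57.5 uM) added 1 h before LPS (250 ng/mL) and ATP (1.25 mM) stimulation; lower signal means less secretion.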
HT1080-NT tox = kills 2HG-producing HT-1080-NT fibrosarcoma cells. HT-1080-NT fibrosarcoma viability, CellTiter-Glo ATP luminescence, 48 h. Potency, µM (series often up to 46.1 µM), actives largely listed as cytotoxic. hit rate 1.6% among 360,000. AID 686970;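 note: NT is the 2HG producing partner of a matched IDH1 knockdown line; nearly all actives have a fitted effect of over 55% in size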
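Viability by CellTiter-Glo luminescence after 48 h compound exposure at 37C of HT-1080-NT cells (750/well, RPMI, 5% FBS). % activity scaled between DMSO wells and medium-only wells, then curve-fitted and categorized by curve class.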
DT40 TDP1 no CPT = qHTS for Inhibitors of human tyrosyl-DNA phosphodiesterase 1 (TDP1): qHTS in cells in absence of CPT; DT40 Tdp1-/- hTDP1 cells, no CPT, ATP luminescence, 48 h; Potency, µM (highest dose often 46.2 µM), most hits filed as inhibitors; hit rate 15% among 420,000; note: nearly all actives have a fitted effect of over 55% in size
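DT40 Tdp1-/-;hTDP1 cells, no CPT (DMSO vehicle only), 400 cells/well; compounds pin-transferred; ≥48 hr, 37 °C; CellTiter-Glo 30 min RT dark, luminescence read.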
HT1080 IDH1KD tx = toxicity to HT-1080 IDH1 knockdown cells (counter line); HT-1080 IDH1 knockdown viability, ATP luminescence, 48 h; hit rate 2% among 360,000; AID 686971; Potency, µM (titrated, usually from 46.1 µM), usual class: cytotoxic
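Cytotoxicity counter-line: IDH1KD HT-1080, 48 h, CellTiter-Glo. Curves classed by r2, magnitude and activity.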
Each line names hits and unclear results; the compound was inactive in the other large screens. Compounds with a hit are over-represented: about 19% of the library has one in this group of screens. Unless noted, calls come from the whole dose curve; as a rule, active = well fitted curve in the direction sought with a large enough effect; inconclusive = small, poorly fitted or top-dose-only effect, or another doubt; inactive = no such curve, though single readings can be large; an effect the other way counts as inactive or inconclusive.

Cc1oc(-c2cccc(Cl)c2)nc1CSc1nc2ncccc2[nH]1	TDP1 cell CPT inconclusive, DT40 TDP1 no CPT 21µM (no result: IL-1B inflam inh, HT1080-NT tox, HT1080 IDH1KD tx)
CCOC(=O)c1ccc(NC(=O)c2c(NCc3cccs3)sc3c2CCCCC3)cc1	TDP1 cell CPT 10µM, DT40 TDP1 no CPT 8.2µM (no result: IL-1B inflam inh, HT1080-NT tox, HT1080 IDH1KD tx)
CCOC(=O)N1CCN(C(=O)CCS(=O)(=O)c2ccc3c(c2)CC(C)N3C(=O)CC)CC1 (centres undefined)	TDP1 cell CPT inconclusive, DT40 TDP1 no CPT inconclusive
COc1cc(C2/C(=C(\O)c3ccc4c(c3)OCCO4)C(=O)C(=O)N2Cc2ccco2)cc(OC)c1OC (centres undefined)	none
CCOC1=C/C(=C/c2c(N)n3nc(S(=O)(=O)CC)sc3nc2=O)C=CC1=O	none
CCOC1(OCC)C(c2ccc(N)cc2)C(C#N)(C#N)C1(OCC)OCC (centres undefined)	none
CNC(=O)c1[nH]cnc1C(=O)N[C@@H](Cc1ccccc1)C(=O)OCc1ccccc1	TDP1 cell CPT 15µM, DT40 TDP1 no CPT inconclusive
Cc1cc(-c2ccccc2)nc(Oc2ccc(C(C)(C)C)cc2)c1S(C)(=O)=O	TDP1 cell CPT inconclusive, DT40 TDP1 no CPT 21µM
CCN1CCN(c2ncnc3c2cnn3-c2cccc(C)c2)CC1	TDP1 cell CPT 23µM, DT40 TDP1 no CPT inconclusive (no result: IL-1B inflam inh, HT1080-NT tox, HT1080 IDH1KD tx)
O=C(CSc1nc2cc(Cl)ccc2c(=O)n1Cc1ccco1)Nc1ccc(S(=O)(=O)N2CCOCC2)cc1	none
CC1(C(=O)NCc2ccccc2)Cc2c(-c3ccccc3)ccnc2O1 (centres undefined)	TDP1 cell CPT inconclusive, HT1080-NT tox inconclusive, DT40 TDP1 no CPT 4.1µM, HT1080 IDH1KD tx inconclusive
CC(=O)Nc1ccc(OC(C)=O)cc1	none (no result: IL-1B inflam inh, HT1080-NT tox, HT1080 IDH1KD tx)
O=C(O)c1nc(-c2ccccc2)n(-c2cccc(C(F)(F)F)c2)n1	none
Cn1c(N)c(C(=O)Nc2ccc(-c3ccccc3)cc2)sc1=S	TDP1 cell CPT 23.1µM, DT40 TDP1 no CPT 20.6µM
CCN1CCN(C(c2cccs2)C(C)NC(=S)Nc2cccc(C)c2C)CC1 (centres undefined)	TDP1 cell CPT inconclusive, IL-1B inflam inh inconclusive, DT40 TDP1 no CPT inconclusive
O=C(NCc1ccc2c(c1)OCO2)c1[nH]c(C(F)(F)F)nc1-c1ccccc1	none
COC(=O)c1ccc(NC(=O)C(=O)NCCc2csc3nc(-c4ccccc4F)nn23)cc1	none (no result: IL-1B inflam inh, HT1080-NT tox, HT1080 IDH1KD tx)
Cc1nc(C(=O)Nc2cc(F)cc(Cl)c2)sc1C1(C)CC(c2ccccc2)=NO1 (centres undefined)	TDP1 cell CPT 16µM, IL-1B inflam inh inconclusive, DT40 TDP1 no CPT 21µM
CCOC(=O)CSc1n[nH]c(NC(=O)CC)n1	none
COc1ccc(-c2nc(C#N)c(NCCc3ccccc3)o2)cc1	TDP1 cell CPT 14.6µM, DT40 TDP1 no CPT 14.1µM
COc1cccc(N2CCN(c3ncnc4c3cnn4-c3ccc(C)cc3C)CC2)c1	TDP1 cell CPT 1.8µM, IL-1B inflam inh -79, HT1080-NT tox 23µM, DT40 TDP1 no CPT 2.6µM, HT1080 IDH1KD tx inconclusive
COC(=O)N1CCC2(CCCN(Cc3ccc(C#N)cc3)C2)CC1	DT40 TDP1 no CPT inconclusive (no result: IL-1B inflam inh, HT1080-NT tox, HT1080 IDH1KD tx)
O=C(Nc1ccccc1N1CCCCC1)c1ccc(-c2ccc(Cl)cc2)o1	TDP1 cell CPT 3.3µM, HT1080-NT tox 2.1µM, DT40 TDP1 no CPT 4.1µM, HT1080 IDH1KD tx 2.1µM
CCc1ccc(S(=O)(=O)N2c3ccc(C)cc3C3CN(C)CCC32)cc1 (centres undefined)	TDP1 cell CPT inconclusive, IL-1B inflam inh -51, DT40 TDP1 no CPT inconclusive
COc1ccc(CN(C)CC(=O)Nc2c(C)cccc2C)c(OC)c1	TDP1 cell CPT inconclusive, DT40 TDP1 no CPT inconclusive
CC(=O)N1CCN(c2ccc(NC(=O)c3ccc4c(c3)OCO4)cc2)CC1	none
COCCN1CCCC(CNCc2cn(C)nc2-c2ccc(Oc3ccccc3)cc2)C1 (centres undefined)	TDP1 cell CPT 18µM, IL-1B inflam inh -51, HT1080-NT tox inconclusive, DT40 TDP1 no CPT 5.8µM, HT1080 IDH1KD tx inconclusive
O=C1OC(Nc2nc3ccccc3s2)c2ccccc21 (centres undefined)	none
O=C(Nc1ccn(Cc2cccc3ccccc23)n1)c1cccnc1	TDP1 cell CPT inconclusive, DT40 TDP1 no CPT inconclusive, HT1080 IDH1KD tx inconclusive
CCCCN(C)C(=O)C1CCC(CNS(=O)(=O)c2ccc3c(c2)CC(C)N3C(C)=O)CC1 (centres undefined)	TDP1 cell CPT 13µM, DT40 TDP1 no CPT 16µM
COc1ccccc1NC(=O)c1ccc2[nH]c(C)cc(=O)c2c1	none (no result: IL-1B inflam inh, HT1080-NT tox, HT1080 IDH1KD tx)
CC1(C(=O)Nc2cccc(C(F)(F)F)c2)Cc2c(-c3cccc(C(F)(F)F)c3)ccnc2O1 (centres undefined)	TDP1 cell CPT inconclusive, HT1080-NT tox inconclusive, DT40 TDP1 no CPT inconclusive, HT1080 IDH1KD tx inconclusive
CCn1c(=O)cc(OCC(=O)N2CCCC2)c2ccccc21	TDP1 cell CPT inconclusive
O=C(O)CNC(=O)C1CCCN1C(=O)CNC(=O)OCc1ccccc1 (centres undefined)	none
Cc1ccccc1-c1nc(NCCN2CCOCC2)c2ccccc2n1	none (no result: IL-1B inflam inh, HT1080-NT tox, HT1080 IDH1KD tx)
CCN(CC)S(=O)(=O)c1ccc(C(=O)Nc2nnc(NC(=S)Nc3ccccc3)s2)cc1	TDP1 cell CPT inconclusive, DT40 TDP1 no CPT 23µM, HT1080 IDH1KD tx inconclusive
CC(CC(=O)Nc1cccc(Cl)c1)c1ccccc1 (centres undefined)	TDP1 cell CPT inconclusive, IL-1B inflam inh -72, DT40 TDP1 no CPT inconclusive
COc1ccc(CC(=O)Nc2cccc(-c3ccc4nnc(C)n4n3)c2)cc1OC	IL-1B inflam inh inconclusive, DT40 TDP1 no CPT 9.2µM
Cc1cc(NCCCO)n2nc(-c3cccs3)cc2n1	none (no result: IL-1B inflam inh)
O=C1CC(c2ccco2)CC(O)=C1C=Nc1cc(Cl)ccc1Cl (centres undefined)	none
COc1ccc(-c2c(C#N)c(N)nc3c2CCc2ccccc2-3)cc1OC	TDP1 cell CPT 8.2µM, HT1080-NT tox inconclusive, DT40 TDP1 no CPT 7.3µM, HT1080 IDH1KD tx 21µM
COCCCNc1nc2c(c(=O)n(Cc3ccc(Cl)cc3)c(=O)n2C)n1C	none
Cc1cccc(OCCOC(=O)c2ccc(F)c(S(=O)(=O)N3CCOCC3)c2)c1	TDP1 cell CPT inconclusive
O=C(NCc1cc(C(F)(F)F)cc(C(F)(F)F)c1)C1CC(c2c(Cl)cccc2Cl)=NO1 (centres undefined)	TDP1 cell CPT inconclusive, IL-1B inflam inh -50, DT40 TDP1 no CPT inconclusive
COc1ccc(-c2nc3ccc(C)cn3c2CC(C)(C)C)cc1OC	TDP1 cell CPT 18.4µM, DT40 TDP1 no CPT 20.6µM, HT1080 IDH1KD tx inconclusive
COC(=O)c1ccccc1NC(=O)c1cccnc1	none
COc1cccc(-c2nc3nc(C)cc(C)n3c2NCc2ccccc2)c1	TDP1 cell CPT inconclusive, DT40 TDP1 no CPT 11.6µM
O=S(=O)(c1ccc(-c2ccccc2)cc1)N1CCOCC1	none
CCOC(=O)CC(=O)CSc1nc2sc(C)cc2c(=O)n1Cc1ccco1	TDP1 cell CPT 16µM, DT40 TDP1 no CPT 23µM
CCCCSc1ncnc2[nH]ncc12	none
COc1cccc(S(=O)(=O)N(C)C[C@H]2Oc3cc(Br)ccc3S(=O)(=O)N([C@@H](C)CO)C[C@H]2C)c1	TDP1 cell CPT 21µM, DT40 TDP1 no CPT 15µM
CC(C)(C)c1nnc2sc(SCC(=O)c3cccs3)nn2c1=O	TDP1 cell CPT inconclusive, DT40 TDP1 no CPT 26µM

High-throughput results deposited in PubChem by National Center for Advancing Translational Sciences (NCATS).
